# Reference: PubChem BioAssay (Tox21)
# “And” between values parts separate entries of the source, which are not always exact repeats. Equal entries are not always repeated. Results filed as inconclusive are left out. A number with no mark means an inactive call. The source made the active and inactive calls. The call rests on the fitted dose curve; in most records, active means well fitted cell-killing curve with a large enough effect in the repeat runs; inconclusive means weak or mixed curves, or effect the other way; inactive means no such curve, though single readings can be large or run the other way.
# Assay: qHTS assay to identify small molecule agonists of the vitamin D receptor (VDR) signaling pathway - cell viability counter screen (AID 743224); further: nearly all actives have a fitted effect of over 50% in size
# Details: VDR-bla HEK293T viability, CellTiter-Glo luminescence, 16 h; series mostly up to 62.6 µM; activity change, negative = cytotoxicity: at the top concentration
# From the text: U.S. Tox21 Program National Center for Advancing Translational Sciences [NCATS] NIH Chemical Genomics Center [NCGC] U.S. Environmental Protection Agency [EPA] National Institutes of Environmental Health Sciences [NIEHS] National Toxicology Program [NTP] U.S. Food and Drug Administration [FDA] Tox21 Assay Overview: The vitamin D receptor (VDR), a member of nuclear hormone receptor superfamily, plays a critical role in calcium homeostasis and bone metabolism. It is also involved in cell differentiation and growth, and thrombogenicity. […] The cytotoxicity of the Tox21 compound library against the VDR-bla cell line was tested in parallel by measuring the cell viability using CellTiter-Glo assay (Promega, Madison, WI) in the same wells.
# Tox21 Assay Protocol Summary: VDR-bla cells were dispensed at 2,000 cells/6 uL/well into black wall/clear-bottom 1536-well plates using a Multidrop Combi (Thermo Fisher Scientific, Waltham, MA) dispenser. After the assay plates were incubated at a 37C and 5% CO2 for 4 h, 23 nL of compounds dissolved in DMSO, positive controls or DMSO only was transferred to the assay plate by a Pintool station (Kalypsys, San Diego, CA). The plates were incubated at 37C and 5% CO2 for 16 h. After 1 uL of LiveBLAzerTM B/G FRET substrate was added using a Bioraptr Flying Reagent Dispenser (FRD) workstation (Beckman Coulter, Indianapolis, IN, USA), the plates were incubated at room temperature for 2 h, and fluorescence intensity was measured by an Envision plate reader (PerkinElmer, Shelton, CT). For cell viability readout that measures cytotoxicity, 3 ul/well of CellTiter-Glo reagent was added into the assay plates using a FRD. After 30 min incubation at room temperature, the luminescence intensity in the plates was measured using a ViewLux (PerkinElmer) plate reader.
# On the % scale 0 is the no-effect control and ±100 the full control effect; potency means the concentration at half of the fitted maximal effect.
Structure (SMILES),"activity change, negative = cytotoxicity",Potency
OC1CCCc2ccccc21 (stereo not given),-26.3% [at 81.1 µM],
CC(C)(C)CC(C)(C)c1ccc(Nc2ccc(C(C)(C)CC(C)(C)C)cc2)cc1,10.9% [at 5.95 µM],
NC(=S)NC(N)=S,-27.6%,
O=C(/C=C/c1ccccc1)OC/C=C/c1ccccc1,2.14%,
Clc1ccnc(Cl)n1,3.66% [at 81.1 µM],
CCC(C)(CCC(C)C)C(=O)[O][Sn]([CH3])([CH3])[O]C(=O)C(C)(CC)CCC(C)C (stereo not given),-1.34%,
CC(C)=CCC1=C(O)c2ccccc2C(=O)C1=O,-16%,
O=C1NC(=O)[C@@H]2CC=CC[C@H]12,0.627%,
O=C(Oc1ccccc1)Oc1ccccc1,-1.34%,
OC12N=C(c3ccccc3)SC1Cc1cc(Cl)ccc12 (stereo not given),-4.88%,
O=C(O)CCN(C1(C(=O)NO)CCCC1)S(=O)(=O)c1ccc(Oc2ccc(F)cc2)cc1,19.1%,
OC[C@@H](O)[C@@H](O)CO,2.02%,
CC(CO)Oc1ccccc1 (stereo not given),-3.77% [at 81.1 µM],
C#C[C@]1(OC(C)=O)CC[C@H]2[C@@H]3CCC4=C/C(=N/O)CC[C@@H]4[C@H]3CC[C@@]21CC,-0.307%,
CN(C)c1ccc(C(=C2C=CC(=[N+](C)C)C=C2)c2ccc(N(C)C)cc2)cc1,,4.87 µM (active) and 4.9 µM (active) and 11.9 µM (active)
COC(=O)c1ccccc1C,0.957%,
C=Cc1cccc(C)c1,-0.0847%,
CCOC(=O)NNc1ccc(N(CC)CC(C)O)nn1 (stereo not given),7.8%,
Nc1ccc(NCCO)c([N+](=O)[O-])c1,-0.442%,
Cc1ccc(N/N=c2\c(=O)cc/c(=N\Nc3ccc(S(=O)(=O)O)cc3)c2=O)c(C)c1,7.35%,

Structure (SMILES),"activity change, negative = cytotoxicity",Potency
Cc1c(N)cccc1C(F)(F)F,20%,
Cc1cc(C(C)(C)C)cc(C)c1CC1=NCCN1,6.92%,
O=C1C(c2[nH]c3ccc(S(=O)(=O)O)cc3c2O)=Nc2ccc(S(=O)(=O)O)cc21,4.11%,
CN1CCN2c3ccccc3Cc3ccccc3C2C1 (stereo not given),-17.6%,
CC[N+](CC)(CC)CCOC(=O)C(C1CCCC1)C1CCCC1,-0.881%,
O=C(O)c1cc(-c2ccc(F)cc2F)ccc1O,-0.217%,
CC(C)CCCCCOC(=O)CCS,3.63%,
O=C(O)c1cc(N=Nc2ccc([N+](=O)[O-])cc2)ccc1O,-10.4%,
Nc1ccc(Oc2ccc(Cl)cc2)cc1,-6.29%,
CC1(C)CCC[C@]2(C)[C@H]3CC(=O)O[C@]3(C)CC[C@@H]12,-5.2%,
CN1CCCCC1CCN1c2ccccc2Sc2ccc(S(C)=O)cc21 (stereo not given),-4.11%,
NC[C@H]1O[C@H](O[C@H]2[C@H](O[C@@H]3O[C@H](CO)[C@@H](O)[C@H]3O)C(O)[C@H](N)C[C@@H]2N)[C@H](N)[C@@H](O)[C@@H]1O (stereo not given in full),-1.26% [at 13.2 µM],
CNc1ccc([N+](=O)[O-])cc1,-0.192%,
COc1cc(C)ccc1O,-17.5%,
Cc1c(C)c2c(c(C)c1O)CC[C@@](C)(CCC[C@H](C)CCC[C@H](C)CCCC(C)C)O2,-0.628% [at 81.1 µM],
CC(C)(c1cc(Br)c(OCC(Br)CBr)c(Br)c1)c1cc(Br)c(OCC(Br)CBr)c(Br)c1 (stereo not given),-1.74%,
Cc1ccc(C(C)C)cc2c(C)ccc1-2,-0.497%,
CCCCCc1ccc(Cl)cc1,-14%,
COc1c(C)c2c(c(O)c1C/C=C(\C)CCC(=O)OCCN1CCOCC1)C(=O)OC2,-2.28%,
O=[N+]([O-])c1cccc(C(F)(F)F)c1,3.73% [at 81.1 µM],
